Mcl-1 Bim block: inhibitors of Bim-Mcl-1 interaction, human; Bead-based flow cytometry, Bim peptide-Mcl-1 binding; inhibition, % at 10 µM; 0.1% of 190,000 active; in the data active means inhibition above about 40%;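 further: 0% = no compound tracer wells and 100% = peptide blocker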
14-3-3 Bad inh: disrupts binding of bovine 14-3-3 zeta to phospho-Bad peptide | TR-FRET 14-3-3zeta/Dy647-pBad peptide displacement, 1 h | 0.71% of 220,000 active | inhibition, % at 21.7 µM | AID 781;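 active means inhibition above about 70%, limit read from the data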;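 further: 0% = full 14-3-3 plus peptide FRET controls and 100% = background without 14-3-3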
Target sequence (P63103 whole entry, looked up): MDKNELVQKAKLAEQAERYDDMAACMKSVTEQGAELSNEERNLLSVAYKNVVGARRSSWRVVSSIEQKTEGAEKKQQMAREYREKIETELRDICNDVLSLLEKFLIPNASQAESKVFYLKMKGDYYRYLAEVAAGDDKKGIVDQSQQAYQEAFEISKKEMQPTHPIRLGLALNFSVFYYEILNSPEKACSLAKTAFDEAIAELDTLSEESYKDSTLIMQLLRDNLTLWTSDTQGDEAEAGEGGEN
p47phox inh: inhibitors of human p47phox binding | P14598 | p47phox/p22phox peptide binding, fluorescence polarization, 2 h | inhibition, % at 24.7 µM | 0.53% of 220,000 active;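 active means inhibition above about 30%, limit read from the data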;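 further: 0% = p47phox with labelled peptide and 100% = labelled peptide alone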
Target sequence (P14598 whole entry, looked up): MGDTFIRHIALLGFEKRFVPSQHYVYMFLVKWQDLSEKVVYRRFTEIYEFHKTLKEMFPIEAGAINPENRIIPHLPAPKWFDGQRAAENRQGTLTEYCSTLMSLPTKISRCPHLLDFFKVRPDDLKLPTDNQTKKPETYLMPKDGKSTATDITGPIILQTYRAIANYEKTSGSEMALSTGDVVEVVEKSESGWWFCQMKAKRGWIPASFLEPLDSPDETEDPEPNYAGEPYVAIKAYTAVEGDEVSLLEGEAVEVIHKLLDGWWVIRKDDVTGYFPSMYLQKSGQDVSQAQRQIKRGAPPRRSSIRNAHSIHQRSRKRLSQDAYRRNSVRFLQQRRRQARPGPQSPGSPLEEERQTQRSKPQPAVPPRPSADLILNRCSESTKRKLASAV
Mcl1 Bid PPI: Mcl-1/Bid interaction inhibition; inhibition, % at 21.7 µM; TR-FRET Mcl-1/Bid-Dy647 peptide binding, 1536-well; Q07820; 0.97% of 220,000 active;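 active means compounds that cut the binding signal by more than half at the single screening dose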;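 further: His-tagged Mcl-1 with europium anti-His antibody binding Bid BH3 peptide; 0% = Mcl-1 plus peptide wells and 100% = peptide-only wells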
Calpain2 inh: blocks pig calpain II enzyme activity | 0.37% of 220,000 active | purified calpain II, fluorogenic peptide substrate, 30 min | AID 1236 | inhibition, % at 16 µM;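 active means inhibition above about 50%, limit read from the data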
Mcl1-Noxa inh: disrupts binding of human Mcl-1 to Noxa peptide; 1.5% of 220,000 active; AID 1022; inhibition, % at 21.7 µM; TR-FRET Mcl-1/Noxa peptide binding, 2 h; Q07820;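 active means compounds that cut the protein-peptide binding signal by more than 50% relative to plate controls in a single-dose test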;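 further: His-tagged Mcl-1 with rhodamine Noxa BH3 peptide and terbium anti-His antibody; 0% = Mcl-1 plus Noxa peptide wells and 100% = peptide-only wells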
Numbers without * were called inactive. A selection: hits, their analogues and other compounds. The true share with any hit is near 3.4%.

For O=c1c(Cl)c2oc3ccccc3nc-2c2ccccc12 the results were Mcl-1 Bim block 9, 14-3-3 Bad inh 38, p47phox inh 0, Mcl1 Bid PPI 48, Calpain2 inh 25 and Mcl1-Noxa inh 62*.
O=C(CSC1=N/C(=C/c2ccc(Cl)c(Cl)c2)C(=O)N1c1ccccc1F)NC1CC1 was read as Mcl-1 Bim block 0, 14-3-3 Bad inh -20, p47phox inh -17, Mcl1 Bid PPI -5, Calpain2 inh -74 and Mcl1-Noxa inh 11.
For O=[N+]([O-])c1ccc(C2Nc3cccc4cccc(c34)N2)cc1 the results were Mcl-1 Bim block -9, 14-3-3 Bad inh 1, p47phox inh 3, Mcl1 Bid PPI -64, Calpain2 inh 27 and Mcl1-Noxa inh 67*.
For CCOC(=O)/C(=C\c1ccccc1)NC(=O)c1ccccc1 the results were 14-3-3 Bad inh 5, p47phox inh 3, Mcl1 Bid PPI -7, Calpain2 inh -5 and Mcl1-Noxa inh 6.
CCOc1ccccc1NC(=O)C1CCN(C(=O)c2cccs2)CC1 was read as Mcl-1 Bim block 2, 14-3-3 Bad inh -6, p47phox inh -1, Mcl1 Bid PPI -1, Calpain2 inh 21 and Mcl1-Noxa inh 2.
CN=c1scc(-c2ccco2)n1/N=C/c1ccc(O)c(O)c1 was read as Mcl-1 Bim block -1, 14-3-3 Bad inh -27, p47phox inh -20, Mcl1 Bid PPI -40, Calpain2 inh -113 and Mcl1-Noxa inh 73*.
Screening Cc1nnc(SCC(=O)Nc2cccc(S(=O)(=O)N(C)c3ccccc3)c2)s1 returned Mcl-1 Bim block 9, 14-3-3 Bad inh 9, p47phox inh -3, Mcl1 Bid PPI -24, Calpain2 inh 5 and Mcl1-Noxa inh 4.
`Cc1snc(SCC(=O)c2ccc([N+](=O)[O-])cc2)c1C#N` gave Mcl-1 Bim block -6, 14-3-3 Bad inh 2, p47phox inh -1, Mcl1 Bid PPI -34, Calpain2 inh -54 and Mcl1-Noxa inh 66*.
`O/N=C(\c1ccc(Cl)cc1)c1cc2ccccc2o1` gave Mcl-1 Bim block -1, p47phox inh 2, Mcl1 Bid PPI 28, Calpain2 inh 65* and Mcl1-Noxa inh 17.
For Cc1ccc2nc(Cl)c(/C=N/NC(=O)c3ccccc3O)cc2c1 the results were Mcl-1 Bim block 0, 14-3-3 Bad inh -11, p47phox inh -40, Mcl1 Bid PPI -71, Calpain2 inh -200 and Mcl1-Noxa inh 21.
COc1cc(/C=N/N2C(=O)CSC2=S)cc(Br)c1O was read as Mcl-1 Bim block -3, 14-3-3 Bad inh 8, p47phox inh -166, Mcl1 Bid PPI -13, Calpain2 inh -54 and Mcl1-Noxa inh 58*.
For O=C(Nc1ccc(Cl)c([N+](=O)[O-])c1)c1cnccn1 the results were Mcl-1 Bim block -3, 14-3-3 Bad inh -6, p47phox inh 0, Mcl1 Bid PPI -70, Calpain2 inh -34 and Mcl1-Noxa inh 64*.
For O=C(CCc1ccc(O)cc1)N/N=C/c1coc2ccccc2c1=O the results were 14-3-3 Bad inh 2, p47phox inh -16, Mcl1 Bid PPI -5, Calpain2 inh 1 and Mcl1-Noxa inh 16.
For Cc1nnc(NC(=O)c2ccc(S(=O)(=O)C(F)F)cc2)s1 the results were 14-3-3 Bad inh 2, p47phox inh -11, Mcl1 Bid PPI -5, Calpain2 inh -10 and Mcl1-Noxa inh -4.
`Cc1ccc(NC(=O)CCSc2ccccn2)cc1` gave Mcl-1 Bim block -5, 14-3-3 Bad inh -9, p47phox inh -2, Mcl1 Bid PPI -33, Calpain2 inh 12 and Mcl1-Noxa inh 7.
Screening Cc1ccc2[nH]c3c(c2c1)CN(C)CC3 returned Mcl-1 Bim block -1, 14-3-3 Bad inh 75*, p47phox inh -3, Mcl1 Bid PPI -15, Calpain2 inh -2 and Mcl1-Noxa inh -2.
Screening Cc1cccc(OCC(=O)N(C)CCc2ccccn2)c1 returned Mcl-1 Bim block 0, 14-3-3 Bad inh 71*, p47phox inh 0, Mcl1 Bid PPI 57*, Calpain2 inh -5 and Mcl1-Noxa inh 12.
For COc1cccc(/C=N/Nc2snc(SC)c2C#N)c1O the results were Mcl-1 Bim block -1, 14-3-3 Bad inh 13, p47phox inh -36, Mcl1 Bid PPI 35, Calpain2 inh -46 and Mcl1-Noxa inh 72*.
For FC(F)(F)c1cccc(N2CCN(CC3CC=CCC3)CC2)c1 (stereo unspecified) the results were Mcl-1 Bim block -1, 14-3-3 Bad inh 65, p47phox inh 5, Mcl1 Bid PPI -17, Calpain2 inh 17 and Mcl1-Noxa inh 13.
`Nc1ccc(Cc2ccc(N)c(O)c2)cc1O` gave Mcl-1 Bim block 2, 14-3-3 Bad inh 47, p47phox inh 11, Mcl1 Bid PPI 27, Calpain2 inh -87 and Mcl1-Noxa inh 87*.
Screening CCOC(=O)N1CCN(Cc2cc(Cl)c3cccnc3c2O)CC1 returned Mcl-1 Bim block -1, 14-3-3 Bad inh -32, p47phox inh -9, Mcl1 Bid PPI -108, Calpain2 inh 4 and Mcl1-Noxa inh -46.
`N=C(N)SCc1cn(-c2ccccc2)nc1-c1ccc(Br)cc1` gave Mcl-1 Bim block 1, 14-3-3 Bad inh 75*, p47phox inh 54*, Mcl1 Bid PPI -19, Calpain2 inh -20 and Mcl1-Noxa inh 20.
`COc1ccc(C(CC(=O)c2ccccc2)CC(=O)c2ccccc2)cc1` gave 14-3-3 Bad inh 2, p47phox inh -19, Mcl1 Bid PPI 5, Calpain2 inh 13 and Mcl1-Noxa inh 15.
CCCCC(=O)Nc1ccccc1CC was read as 14-3-3 Bad inh 1, p47phox inh -3, Mcl1 Bid PPI -14, Calpain2 inh -8 and Mcl1-Noxa inh 18.
`Cc1cc(C)nc(NS(=O)(=O)c2ccc(NC(=O)CN3C(=O)C4CC=CCC4C3=O)cc2)n1` (stereo unspecified) gave Mcl-1 Bim block -1, 14-3-3 Bad inh -20, p47phox inh -2, Mcl1 Bid PPI -4, Calpain2 inh -18 and Mcl1-Noxa inh 29.
For CCN(CCO)C(=O)CC1C(=O)NCCN1Cc1c(F)cccc1Cl (stereo unspecified) the results were Mcl-1 Bim block -1, 14-3-3 Bad inh -10, p47phox inh 5, Mcl1 Bid PPI -38, Calpain2 inh -13 and Mcl1-Noxa inh -2.
Screening CSCC[C@H](NC(=O)C1=NN(c2c(F)c(F)cc(F)c2F)C(=O)CC1)c1nc2ccccc2[nH]1 returned 14-3-3 Bad inh -2, p47phox inh -35, Mcl1 Bid PPI -40, Calpain2 inh -29 and Mcl1-Noxa inh 17.
